Laboratory results taken from PubChem BioAssay (NCATS).
Results filed as inconclusive are left out. Values without a mark were called inactive. Calls of active or inactive are those of the source. The call rests on the fitted dose curve; in most records, active means well fitted curve in the direction sought with a large enough effect in the signal ratio, with a control signal flat (not every such curve was filed as active); inconclusive means small, poorly fitted or top-dose-only effect, or a change in a side signal; inactive means no such curve, though single readings can be large or run the other way; the % refers to the signal ratio.

Test: qHTS Assay for Identification of Small Molecule Inducers of Hypoxia Response (AID 2120); further: 0% is about no effect
Settings: hypoxia response reporter cells, beta-lactamase ratio readout; series mostly up to 104 µM; activation: at the top concentration
Excerpt: NIH Chemical Genomics Center [NCGC]
NIH Molecular Libraries Screening Centers Network [MLSCN]
National Institutes of Environmental Health Sciences [NIEHS]
National Toxicology Program [NTP]
Hypoxia-inducible factor-1 (HIF-1) is the major hypoxia-regulated transcription factor that controls cellular responses to low oxygen concentration. HIF-1 is composed of two subunits: hypoxia responsive HIF-1a and constitutively expressed HIF-1b, which is also known as aryl hydrocarbon receptor nuclear translocator. During hypoxic conditions, HIF-1a heterodimerizes with HIF-1b and translocates into the nucleus where the HIF-1 complex binds to the hypoxia-response element (HRE) and activates expression of target genes such as VEGF (vascular endothelial growth factor). The HIF-1 pathway is essential to normal growth and development, and is involved in the pathophysiology of cancer, inflammation, and ischemia.
Using a beta-lactamase reporter-gene under control of the hypoxia response element, a cell-based assay [CellSensor(TM) HRE-bla ME-180 developed by Invitrogen Corp.] was used to measure hypoxia-induced signaling. Library compounds were measured for their ability to induce the reporter gene activity. Compounds were screened in a titration series in 1536-well format. The inducers were identified based on the AC50 values derived from the screening data.
NCGC Assay Protocol Summary
2500 cells/5uL in Opti-MEM medium containing 0.5% dialyzed FBS, 0.1 mM NEAA, 1 mM sodium pyruvate and 10 mM HEPES was dispensed into 1536-well plates and cells were cultured at 37 degrees Celsius for 4-5 hours and then 23 nL of compounds or DMSO were delivered to each well using a pin tool. The plates were incubated at 37 degrees Celsius for 17 hours. 1 uL of CCF4-dye mixture was added to each well. After incubated at room temperature for 2.5 hours the plates were measured on an EnVision plate reader at Excitation 405nm, Emission1=460nm and Emission 2=530nm. The %Activity was determined from the ratio of 460nm/530nm.

SMILES	activation [%]	outcome
CC(C)(C)c1ccc(O)c(O)c1	2.69	
COc1cc(C=O)ccc1O	0.576	
Cc1cc(C(C)(C)C)c(O)c(C(C)(C)C)c1	0	
CCCC(=O)c1cc(O)c(O)cc1O	-0.146	
CC(C)(c1ccc(O)cc1)c1ccc(O)cc1		inactive
O=C(c1ccccc1)c1ccccc1	-0.0232	
O=C(NO)c1ccccc1	-0.302	
OCc1c[nH]c2ccccc12	0.302	
CCCCC(CC)COC(=O)c1ccccc1C(=O)O (configuration not stated)	-0.4	
O=C(Oc1ccccc1)c1ccccc1O	0.423	
CC(C)C(C)(C)C(C)(C)C(C)(C)S	1.52	
Brc1ccccc1-c1ccccc1	0.848	
C1=CC2C3C=CC(C3)C2C1 (configuration not stated)	0.0403	
CC(=O)OC/C=C(C)/C=C/C=C(C)/C=C/C1=C(C)CCCC1(C)C	1.57	
Oc1ccccc1	0.0609	
c1ccc2occc2c1	0.262	
Nc1cccc2c(N)cccc12	0.087	
